From PubChem BioAssay AID651858 (Broad Institute, 2012) come the findings set out here.

Structures are written as SMILES. The list shows a part of the results. A number with no mark means an inactive call.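 The calls were made as follows: active = at highest dose tested, delta Tm positive; inactive = the rest.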

The assay in a line: Sypro Orange dye melt without protein, dose response, artefact control for Keap1-Nrf2 interaction inhibitor project, biochemical, thermal shift counterscreen, cherry-pick (AID 651858). The settings on record: Sypro Orange dye-only thermal melt, no protein, top dose 50 µM, hits give high values. (In general: Counterscreens check selectivity or assay interference.)

Turning to `Nc1ccc2nc3c(=O)[nH]c(=S)[nH]c3nc2c1`, the delta Tm is -27.3 °C.

As for `CCCC(=O)Nc1ccc(C(=O)NCCCn2ccnc2)cc1`, the delta Tm was -28 °C.

Regarding `CCCC1OC23CCCCC2C(C#N)(C#N)C1(C#N)C(=N)O3` (stereo not given), the delta Tm was -28.4 °C.

As for `COc1ccc(C2c3ccc(O)cc3Oc3ncn(CCCO)c(=N)c32)cc1OC` (stereo not given), the delta Tm is -26.7 °C.

Consider `O=C(Nc1ccccn1)C1CCN(S(=O)(=O)c2ccc3c(c2)OCCO3)CC1`, for which the delta Tm is -21.3 °C.
